Gli-Sufu block – Gli-Sufu pathway antagonism | inhibition, % at 5 µM | Sufu-KO-LIGHT fibroblasts, Gli luciferase reporter luminescence | 340,000 compounds, 0.74% hits;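 active means inhibition above about 55%, limit read from the data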
MPTP inh – inhibitors of mitochondrial permeability transition pore; AID 602449; isolated mouse mitochondria, Ca2+ swelling absorbance, 30 min; inhibition, % at 10 µM; 360,000 compounds, 1.4% hits;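 active means inhibition of 50% or more, scaled per plate between neutral and stimulator controls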
NR3A LBD binder – modulators (binders) of human NR3A ligand-binding domain | 340,000 compounds, 2.5% hits | Tm shift relative to glycine control, % at 25 µM | NR3A LBD differential scanning fluorimetry, Tm shift; 0% = protein alone, 100% = glycine-bound protein;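 active means melting temperature shift of at least 10% of the positive control shift, at one fixed dose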
Beta apoptosis – blocks beta cell apoptosis. protection from apoptosis, % (no concentration beside the values). AID 435005. 300,000 compounds, 0.8% hits. INS-1E cytokine-induced death, ATP luminescence, 48 h; percent of positive-control rescue, neutral wells zero;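 active means Every replicate reaches about 75%, or at least half do and their mean reaches it too, limit read from the data; inconclusive means At least half of replicates reach the limit but their mean does not; inactive means Under half of replicates reach the limit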;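 further: higher means more ATP so stronger rescue from cytokine killing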
Mdm2 MdmX PPI – disrupts the human Mdm2-MdmX interaction | 330,000 compounds, 3% hits | SaOS-2 split-luciferase Mdm2/MdmX complementation, luminescence | inhibition, % at 8 µM | O15151+Q00987;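 active means inhibition of at least 50% at 8 µM in the primary screen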
Target sequence (O15151 whole entry, looked up): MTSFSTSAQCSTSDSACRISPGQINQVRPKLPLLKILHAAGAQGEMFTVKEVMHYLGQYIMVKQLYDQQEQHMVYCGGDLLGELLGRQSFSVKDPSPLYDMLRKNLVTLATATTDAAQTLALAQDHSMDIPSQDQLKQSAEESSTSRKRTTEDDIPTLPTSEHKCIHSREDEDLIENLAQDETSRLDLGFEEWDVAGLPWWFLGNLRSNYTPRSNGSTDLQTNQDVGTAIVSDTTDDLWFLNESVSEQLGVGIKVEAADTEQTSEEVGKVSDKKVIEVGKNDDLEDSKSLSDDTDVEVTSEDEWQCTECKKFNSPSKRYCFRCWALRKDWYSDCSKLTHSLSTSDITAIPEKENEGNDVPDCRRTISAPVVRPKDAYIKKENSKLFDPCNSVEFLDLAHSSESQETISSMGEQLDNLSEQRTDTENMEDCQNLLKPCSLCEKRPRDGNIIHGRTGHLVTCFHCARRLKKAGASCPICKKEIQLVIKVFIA
Target sequence (Q00987 whole entry, looked up): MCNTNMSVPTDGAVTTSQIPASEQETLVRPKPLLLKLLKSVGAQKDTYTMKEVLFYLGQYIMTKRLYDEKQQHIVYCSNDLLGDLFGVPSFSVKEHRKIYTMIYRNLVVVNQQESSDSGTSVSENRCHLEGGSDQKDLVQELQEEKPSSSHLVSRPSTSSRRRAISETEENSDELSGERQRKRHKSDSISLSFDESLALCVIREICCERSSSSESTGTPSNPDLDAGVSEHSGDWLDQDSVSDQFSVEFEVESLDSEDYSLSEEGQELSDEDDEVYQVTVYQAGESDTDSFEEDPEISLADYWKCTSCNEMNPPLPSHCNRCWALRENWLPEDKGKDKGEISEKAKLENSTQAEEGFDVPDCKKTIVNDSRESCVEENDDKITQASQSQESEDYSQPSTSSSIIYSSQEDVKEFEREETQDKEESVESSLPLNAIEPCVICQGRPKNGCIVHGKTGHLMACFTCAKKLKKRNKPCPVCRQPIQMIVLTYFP
CSC inhib – cancer stem cell inhibition; cancer stem cell-like cells viability, luminescence; inhibition, % at 7.5 µM; 300,000 compounds, 1.1% hits; AID 2717; in the data active means inhibition above about 75%; inconclusive means no clear call, values can overlap the other calls; tested in HMLE shEcad cells
Mdm2 MdmX conf – human Mdm2/MdmX binding inhibition, confirmed. inhibition, % at 8 µM. 10,000 compounds, 55% hits. shares compounds with Mdm2 MdmX PPI. luminescent assay; in the data active means inhibition above about 40%
FLuc counter – full-length luciferase inhibition in Mdm2/MdmX counter-screen | shares compounds with Mdm2 MdmX PPI | SaOS-2 full-length luciferase counterscreen, luminescence | inhibition, % at 8 µM | 6,200 compounds, 77% hits | AID 504607;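 active means mean inhibition at 8 µM reaching about 37%, which flags the compound as non-specific, limit read from the data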;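 further: p53-null SaOS-2 cells with luciferase driven by a doxycycline-inducible promoter; compound on cells about two nights before reading with doxycycline added after day one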
MPTP counter – membrane potential counter-screen of mitochondrial pore inhibitors; shares compounds with MPTP inh; isolated mitochondria, Rhodamine 123 fluorescence; inhibition, % at 10 µM; 5,000 compounds, 78% hits; in the data active means inhibition above about 22%
MPTP swell DR – dose response confirmation of mitochondrial permeability transition pore inhibitors; shares compounds with MPTP inh; isolated mitochondria swelling, absorbance; IC50, µM; 780 compounds, 58% hits; in the data active means IC50 below about 20 µM
MPTP cs DR – counter-screen for mitochondrial permeability transition pore inhibitors, dose response. shares compounds with MPTP inh. isolated mitochondria counterscreen, fluorescence read-out. IC50, µM. 780 compounds, 49% hits. AID 651564; in the data active means IC50 below about 80 µM
Numbers stand for hits; n = inactive; u = inconclusive; x = not tested or not shown. Hits are enriched below; roughly 6.6% of the tested compounds scored in any of these assays.

SMILES	Gli-Sufu block	MPTP inh	NR3A LBD binder	Beta apoptosis	Mdm2 MdmX PPI	CSC inhib	Mdm2 MdmX conf	FLuc counter	MPTP counter	others
O=C(COc1cc2oc(=O)c3c(c2cc1Cl)CCC3)NCCCN1CCCC1=O	n	n	n	n	n	n	x	x	x
ClCc1nc2ccccc2c2ccccc12	n	64	n	n	52	n	n	x	n	MPTP swell DR=4.6;MPTP cs DR=n
CC(=O)N1CC2(CC(c3ccc(Cl)cc3Cl)=NO2)CN1c1cccc(Cl)c1 (centres undefined)	x	n	x	x	x	x	x	x	x
CN(C)CCCN(C(=O)CCc1ccccc1)c1nc2ccc(Cl)cc2s1	n	93	n	n	50	n	n	54	n
CN(C)CC1CCCCC1C1(O)c2ccccc2CSc2sccc21 (centres undefined)	n	57	n	n	61	n	55	54	n	MPTP swell DR=18;MPTP cs DR=n
CCCCCCCCC[n+]1cccc2c3ccccc3ccc21	n	89	n	111	91	n	87	57	117
CN[C@@H]1CC[C@H](c2ccc(Cl)c(Cl)c2)c2ccccc21	n	x	n	x	n	x	x	x	x
N#C/C(=C/c1ccc(-c2ccccc2)o1)c1nc(-c2cccs2)cs1	n	n	n	n	x	n	x	x	x
COc1ccc(-c2nnc(SCC(=O)Nc3ccc(Cl)cc3)n2C)cc1	n	n	n	n	n	n	x	x	x
Clc1ccc(C(c2ccccc2)N2CCNCC2)cc1 (centres undefined)	n	79.9	n	n	61.8	n	47.5	75.8	n	MPTP swell DR=6.69;MPTP cs DR=n
COc1ccc(/C=C2/Sc3ccc(C(=O)NCCN4CCCCCC4)cc3NC2=O)cc1	n	87	n	x	100	n	88	n	n	MPTP swell DR=14;MPTP cs DR=40
O=CNc1ccc2c3c(cccc13)-c1ccccc1-2	n	n	n	x	x	x	x	x	x
OC(CNCCC(c1ccccc1)c1ccccc1)COc1ccccc1 (centres undefined)	n	77	n	n	70	n	n	x	n	MPTP swell DR=2.9;MPTP cs DR=18
COc1ccc(NC(=O)c2ccc(-n3cnnn3)cc2)c([N+](=O)[O-])c1	n	n	n	n	n	n	x	x	x
N#Cc1ccsc1NC(=O)c1ccc(Cl)c([N+](=O)[O-])c1	n	81.9	n	n	61.0	n	55.8	112.3	71.2
N#CC(C#N)=C(Nc1ccc(F)cc1)SCc1cccc(F)c1	n	95.2	n	101.8	89.8	n	91.6	n	84.7
CCOC(=O)Nc1cccnc1Sc1ccc(Cl)cc1	n	n	n	x	n	n	x	x	x
Cc1[nH]c2ccccc2c1C(=O)C(=O)N1CCOCC1	n	n	n	n	n	n	x	x	x
CC(=O)c1c(C)[nH]c(C(=O)CSc2ncnc3sc(-c4ccccc4)cc23)c1C	n	96	n	x	51	n	n	x	39
O=C(Nc1ccc2nccnc2c1)Nc1ccccc1Cl	n	n	n	n	n	n	x	x	x
Clc1ccc(Oc2ccccc2)c2ncccc12	n	n	n	n	n	n	x	x	x
N#Cc1ccc(NC(=O)CSc2nc3[nH]c(=O)cc(O)c3s2)cc1	n	n	n	n	n	n	x	x	x
CCCOc1ccc(NC(=O)CC2C(=O)N(c3ccc(OCC)cc3)C(=S)N2C2CC2)cc1 (centres undefined)	n	n	n	n	n	n	x	x	x
Cc1ccc(C)c(NC(=S)NC(NC(=O)/C=C/c2ccccc2)C(Cl)(Cl)Cl)c1 (centres undefined)	n	100	14	n	81	n	74	n	65
Cc1cc(C)c(C(=O)N(C)C2CCCN(Cc3ccccc3F)C2)o1 (centres undefined)	n	n	n	n	n	n	x	x	x
SMILES	Gli-Sufu block	MPTP inh	NR3A LBD binder	Beta apoptosis	Mdm2 MdmX PPI	CSC inhib	Mdm2 MdmX conf	FLuc counter	MPTP counter	others
CC(OC(=O)c1ccc(NS(=O)(=O)c2ccc3[nH]c(=O)[nH]c3c2)cc1)C(N)=O (centres undefined)	n	n	n	n	n	n	x	x	x
OCC1CCCN(Cc2cn(Cc3ccccc3)nc2-c2cc3ccccc3o2)C1 (centres undefined)	n	n	n	n	n	n	x	x	x
FC(F)(F)c1cnc(NNC(=S)Nc2ccccc2Cl)c(Cl)c1	n	54.6	n	111.9	86.3	n	n	x	89.1
CCc1ccccc1NC(=O)CN1CCN(CC(=O)Nc2ccc(-c3ccccc3)cc2)CC1	n	n	n	n	n	n	x	x	x
CC(C)Oc1ccc2ccccc2c1CNC[C@H]1O[C@@H](n2ccc(N)nc2=O)[C@H](O)[C@@H]1O	x	n	x	x	x	x	x	x	x
Cc1ccc(/C=N/Nc2ccnc3cc(Cl)ccc23)c(C)c1	60	64	n	101	100	x	n	x	92
O=C(/C=C/c1ccccc1)NC(NC(=S)Nc1cccc(Cl)c1)C(Cl)(Cl)Cl (centres undefined)	n	93	29	x	98	n	68	n	84
CC(NC(=O)c1ccc(NS(C)(=O)=O)cc1)c1ccccc1 (centres undefined)	n	n	n	n	n	n	x	x	x
O=C(NCC(c1ccco1)N1CCc2ccccc21)c1ccccc1F (centres undefined)	n	n	n	n	n	n	x	x	x
Cc1nn(C(C)(C)C)c(C)c1/C=N/OC(=O)Nc1ccc(Cl)cc1	92	79	11	n	95	n	93	57	89
CCCCCn1c(N)c(-c2nc3ccccc3s2)c2c([N+](=O)[O-])nn(C)c(=O)c21	n	104	n	n	87	n	n	x	n	MPTP swell DR=n;MPTP cs DR=<2.5
O=[N+]([O-])c1cccc(NC(=S)Nc2nc(-c3ccccc3Cl)cs2)c1	n	86.6	16.8	n	95.7	86.4	85.0	62.7	76.2
O=C(/C=C/c1ccccc1)NC(=S)NNC(=O)c1cccnc1	n	n	n	n	n	n	x	x	x
CCN(CC)c1ccc(/C=C(/C#N)c2nc3ccc(C)cc3[nH]2)c(OC(C)C)c1	n	82.8	n	n	52.2	n	43.9	78.7	51.7
COc1cc(CNc2ncnc3c2ncn3[C@H]2CN(Cc3ccccc3)C[C@@H](COC(C)=O)O2)cc(OC)c1OC	x	n	x	x	x	x	x	x	x
OC(COc1ccc(OCc2ccccc2)cc1)CN1CCCCC1 (centres undefined)	n	n	n	n	n	n	x	x	x
CC(C)c1ccc(NC2CCCN(C(=O)CC3CCCC3)C2)cc1 (centres undefined)	n	n	n	n	n	n	x	x	x
O=C(Nc1ccc(Br)c(C(F)(F)F)c1)c1ccc(C(F)(F)F)cc1	n	82.8	23.9	74.1	95.6	110.1	58.9	n	86.5
O=S(=O)(N1CCCCC1)N1CCN(CC(O)COc2ccc3cc(Br)ccc3c2)CC1 (centres undefined)	n	n	n	n	n	n	x	x	x

Compound activity from PubChem BioAssay.
